This note sets out measurements from PubChem BioAssay AID624255 (Broad Institute, 2012).

About 4,600 (6%) of roughly 77,000 compounds were called active. About 1% were inconclusive and are not listed. The list comes from a sample in which actives are over-represented; it also holds similar structures and randomly drawn compounds. Values without a mark were called inactive.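 How the source made its calls: active means mean inhibition above about 93%, with at least 55% of replicates each passing it (limit read from the data, passing the limit was not always enough); inconclusive means only one of those two conditions holds; inactive means neither condition holds.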

For orientation: inhibition means the change of the read-out against control, counted positive when it falls.

The test in a line: growth inhibition of T. cruzi in host fibroblasts – cell-based, beta-gal Tulahuen parasites, NIH3T3 host, luminescence, primary screen (AID 624255). The settings on record: T. cruzi beta-gal in NIH3T3, GalScreen luminescence, 90 h; at 8.34 µM; stronger effect = higher value.
`C[C@H](CO)N1C[C@H](C)[C@@H](CN(C)Cc2cccnc2)Oc2ncc(/C=C/c3ccccc3)cc2C1=O`: the inhibition was 12.8%.

With `C[C@H](CO)N1C[C@H](C)[C@@H](CN(C)S(=O)(=O)c2cccc(F)c2)Oc2ncc(-c3cccc(F)c3)cc2C1=O`, the inhibition is 49.3%.

Take `C[C@@H]1CCCCO[C@H](CN(C)S(=O)(=O)c2cccs2)[C@H](C)CN([C@@H](C)CO)C(=O)c2cc(NS(=O)(=O)c3cccs3)ccc2O1`: the inhibition was -8.67%.

Consider `C[C@H](CO)N1C[C@H](C)[C@@H](CN(C)S(=O)(=O)c2cccs2)OCc2ccccc2-c2ccccc2C1=O`, for which the inhibition was 24.1%.

For `C[C@@H]1CCCCO[C@@H](CN(C)C(=O)NC2CCCCC2)[C@@H](C)CN([C@@H](C)CO)C(=O)c2cc(NC(=O)C3CCCCC3)ccc2O1`, the inhibition is 69.2%.

With `CC(=O)N1[C@H](CO)[C@@H](c2ccc(-c3ccc(F)cc3)cc2)[C@H]1CNC(=O)C1CC1`, the inhibition was -36%.

Turning to `CN1CCN(C(=O)C[C@H]2CC[C@H]3[C@H](COc4ccc(NC(=O)C5CC5)cc4C(=O)N3C)O2)CC1`, the inhibition was 14.2%.

Take `CNC[C@@H]1OCCCC[C@@H](C)Oc2ccc(NS(C)(=O)=O)cc2C(=O)N([C@H](C)CO)C[C@@H]1C`: the inhibition was 4.76%.

For `C[C@@H]1CN([C@H](C)CO)C(=O)Cc2cc(NC(=O)Nc3ccc(C(F)(F)F)cc3)ccc2O[C@H]1CN(C)Cc1ccc(-c2ccccc2)cc1`, the inhibition was 67.4%.

In the case of `C[C@@H]1CCCCO[C@H](CN(C)Cc2ccccc2)[C@H](C)CN([C@H](C)CO)C(=O)c2cc(NS(=O)(=O)c3ccc(Cl)cc3)ccc2O1`, the inhibition was 109% (active).

For `O=C(C[C@@H]1CC[C@H]2[C@@H](COC[C@H](O)CN2C(=O)Nc2ccc(Cl)cc2)O1)NCC1CC1`, the inhibition is 9.76%.

On to `O=S(=O)(Cc1ccccc1)N1CCCCN2[C@H](CO)[C@@H](c3ccc(-c4cncnc4)cc3)[C@H]2C1`, for which the inhibition is 91%.

On to `COc1ccc(NC(=O)Nc2ccc3c(c2)[C@H]2C[C@H](CC(=O)NC4CCCCC4)O[C@H](CO)[C@H]2O3)cc1`, for which the inhibition is -22.1%.

On to `O=C(C1CCC1)N1CCCCN2[C@H](CO)[C@H](c3ccc(-c4cccc(F)c4)cc3)[C@@H]2C1`, for which the inhibition was 99.7% (active).

Consider `C[C@H]1CN([C@@H](C)CO)C(=O)c2cccc(NS(=O)(=O)c3cn(C)cn3)c2O[C@H]1CN(C)C(=O)Nc1ccc2c(c1)OCO2`, for which the inhibition was -234%.

As for `CC(C)CC#Cc1ccc2c(c1)O[C@H](CN(C)S(=O)(=O)c1cccc(F)c1)[C@@H](C)CN([C@@H](C)CO)S2(=O)=O`, the inhibition was 119% (active).

As to `CN(C)CC(=O)N1CCCCN2[C@@H](CO)[C@H](c3ccc(-c4cccnc4)cc3)[C@@H]2C1`, the inhibition was 73.9%.

On to `O=C(C1CCC1)N1C[C@@H]2[C@H](c3ccccc31)[C@H](CO)N2C(=O)c1ccccc1`, for which the inhibition was 11.8%.

Turning to `CCNC(=O)C[C@H]1CC[C@@H](NC(=O)C2CCOCC2)[C@@H](CO)O1`, the inhibition was 40%.

For `CCC(=O)N1CCCCN2[C@H](C1)[C@@H](c1ccc(/C=C/c3ccccc3)cc1)[C@@H]2CO`, the inhibition was 105% (active).

On to `CCS(=O)(=O)Nc1ccc2c(c1)C(=O)N(C)C[C@@H](OC)[C@@H](C)CN(C(=O)COC)[C@H](C)CO2`, for which the inhibition is -5.98%.

For `C[C@H](CO)N1C[C@H](C)[C@@H](CN(C)Cc2cccnc2)Oc2cc(C3=CCCC3)ccc2S1(=O)=O`, the inhibition was 93.1%.

On to `CO[C@H]1CN(C)C(=O)c2cc(NC(=O)C3CCC3)ccc2OC[C@H](C)N(C)C[C@H]1C`, for which the inhibition is 17%.

Take `CC(C)NC(=O)N1C[C@H]2[C@@H](c3ccccc31)[C@H](CO)N2C(=O)c1ccccc1F`: the inhibition is -21.6%.

With `C[C@H](O)C#Cc1cnc2c(c1)C(=O)N([C@H](C)CO)C[C@H](C)[C@@H](CN(C)C(=O)Nc1ccc(F)cc1)O2`, the inhibition was 41%.

Take `C[C@@H]1CN([C@@H](C)CO)C(=O)c2cc(NS(C)(=O)=O)ccc2O[C@@H](C)CCCCO[C@@H]1CN(C)S(=O)(=O)c1cn(C)cn1`: the inhibition is -54%.

Regarding `C[C@H]1CN([C@@H](C)CO)C(=O)c2cc(-c3cccc(F)c3)cnc2O[C@@H]1CN(C)S(C)(=O)=O`, the inhibition was 36.8%.

For `COc1ccc(S(=O)(=O)Nc2ccc3c(c2)CC(=O)N([C@H](C)CO)C[C@H](C)[C@H](CN(C)Cc2ccc(C(F)(F)F)cc2)O3)cc1`, the inhibition is 75%.

For the compound `CO[C@@H]1CC[C@@H]2CCOc3c(C#N)cccc3C(=O)N(C)C[C@@H](OC)[C@@H](C)C(=O)N(C)C[C@H]1O2`, the inhibition was 11.7%.

As for `C[C@@H]1CCCCO[C@H](CN(C)CC2CC2)[C@@H](C)CN([C@H](C)CO)C(=O)c2cc(NC(=O)Nc3ccc(F)cc3)ccc2O1`, the inhibition was 18.3%.

As to `C[C@@H]1CN([C@@H](C)CO)C(=O)c2cc(C#CC3CC3)cnc2O[C@@H]1CN(C)C(=O)Cc1ccccn1`, the inhibition is 51.4%.

Turning to `CS(=O)(=O)N1[C@@H](C#N)[C@H](c2ccc(C#CC3CCCCC3)cc2)[C@@H]1CO`, the inhibition was 105% (active).

On to `O=C(C[C@H]1CC[C@H]2[C@@H](COC[C@H](O)CN2Cc2ccncc2)O1)NCC1CC1`, for which the inhibition was 8.17%.

For `C[C@@H]1CN([C@H](C)CO)C(=O)c2cc(NS(=O)(=O)c3ccc(Cl)cc3)ccc2O[C@@H](C)CCCCO[C@H]1CN(C)Cc1ccccc1`, the inhibition was 112% (active).

Consider `O=C(NC[C@@H]1[C@@H](c2ccccc2)[C@H](CO)N1C(=O)C1CCC1)NC1CCCC1`, for which the inhibition was -28.8%.
